Screening results as filed in PubChem BioAssay.
ELG1 DNA repair: qHTS screen for small molecules that inhibit ELG1-dependent DNA repair in human embryonic kidney (HEK293T) cells expressing luciferase-tagged ELG1 | Potency, µM (series often up to 46.1 µM), inactives show top-dose activity change, negative = inhibition, most hits filed as inhibitors | 330,000 compounds, 2.3% hits | AID 504467, 2011 | HEK293T ELG1-luciferase reporter, luminescence, 16 h; DNA damage induced by 5-fluorouridine; also: potency is read from the fitted curve at half-maximal effect; nearly all actives have a fitted effect of over 55% in size
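Quantitative HTS, concentration-response format. 2,000 cells/well co-treated with 5-fluorouridine and compound, 16 hr in 5% CO2 at 37 °C; ONE-Glo luminescence read after 30 min.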
RORgamma inh: qHTS for inhibitors of ROR gamma transcriptional activity; Drosophila S2 Gal4-RORgamma UAS-luciferase reporter, 20 h; Potency, µM (doses to about 53.6 µM), for the others: top-dose activity change, negative = inhibition, most hits filed as inhibitors; 310,000 compounds, 5.4% hits; AID 2551, 2010; also: potency is read from the fitted curve at half-maximal effect; nearly all actives have a fitted effect of over 60% in size
Target sequence (P51450 whole entry, looked up, the tested form may be a part): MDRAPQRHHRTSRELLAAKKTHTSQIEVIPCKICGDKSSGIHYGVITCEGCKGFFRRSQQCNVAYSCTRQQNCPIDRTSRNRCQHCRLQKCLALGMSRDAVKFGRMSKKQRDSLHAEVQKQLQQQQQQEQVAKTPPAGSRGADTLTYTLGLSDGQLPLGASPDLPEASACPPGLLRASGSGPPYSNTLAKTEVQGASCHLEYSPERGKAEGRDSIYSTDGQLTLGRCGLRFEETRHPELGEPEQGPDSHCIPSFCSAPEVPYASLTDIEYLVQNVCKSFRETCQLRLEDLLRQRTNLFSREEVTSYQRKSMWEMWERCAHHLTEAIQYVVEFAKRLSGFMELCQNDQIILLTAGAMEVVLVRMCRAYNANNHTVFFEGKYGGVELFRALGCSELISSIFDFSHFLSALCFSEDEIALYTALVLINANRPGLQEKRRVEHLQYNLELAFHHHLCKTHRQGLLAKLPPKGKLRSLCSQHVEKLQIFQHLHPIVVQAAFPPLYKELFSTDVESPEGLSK
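Luminescence from a UAS-regulated Photinus luciferase reporter in stably transfected Drosophila Schneider cells is measured; decreased signal marks ROR gamma inhibition. Fusion expression is induced by 700 uM copper sulfate for 20 hr.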
TDP1 cell CPT: qHTS for Inhibitors of human tyrosyl-DNA phosphodiesterase 1 (TDP1): qHTS in cells in presence of CPT; chicken DT40 Tdp1-/-;hTDP1 cells + 20 nM CPT, ATP luminescence, 48 h; Potency, µM (highest dose often 46.2 µM), without a hit: at the highest dose activity change, negative = growth inhibition, hits mostly inhibitors; 420,000 compounds, 12% hits; also: potency is read from the fitted curve at half-maximal effect; nearly all actives have a fitted effect of over 55% in size
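Chicken DT40 Tdp1-/- cells stably complemented with human TDP1 were seeded at 400 cells/well in medium containing 20 nM camptothecin, exposed to pin-transferred compounds, and grown at 37 °C for at least 48 hr. Viability was read as ATP luminescence.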
Gal4-VP16 FLuc: VP16 counterscreen qHTS for inhibitors of ROR gamma transcriptional activity; Drosophila S2 Gal4-VP16 UAS-luciferase, luminescence, 20 h; Potency, µM (highest dose often 53.6 µM), for the others: at the highest dose activity, negative = inhibition, usual class: inhibitors; 310,000 compounds, 3.5% hits; AID 2546, 2010;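 also: Gal4-VP16 expression switched on by copper sulfate through the metallothionein promoter; potency is read from the fitted curve at half-maximal effect; nearly all actives have a fitted effect of over 50% in size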
IL1B secr inh: qHTS for Inhibitors of Inflammasome Signaling: IL-1-beta AlphaLISA Primary Screen; AID 743279, 2014; 360,000 compounds, 4.7% hits; THP-1 LPS/ATP IL-1B secretion, AlphaLISA, 16 h; stronger effect = lower value; activity change, % at 57.5 µM; in the data active = activity change below about -50%; inconclusive = mostly about -30% to -49%
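Secreted IL-1B measured by AlphaLISA bead assay after 16 h compound exposure of THP-1 cells; compounds (final up to 57.5 uM) added 1 h before LPS (250 ng/mL) and ATP (1.25 mM) stimulation; lower signal means less secretion.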
TDP1 cell noCPT: qHTS for Inhibitors of human tyrosyl-DNA phosphodiesterase 1 (TDP1): qHTS in cells in absence of CPT; Potency, µM (highest dose often 46.2 µM), inactives show at the highest dose activity change, negative = growth inhibition, actives largely listed as inhibitors; AID 686978, 2013; 420,000 compounds, 15% hits; DT40 Tdp1-/- hTDP1 cells, no CPT, ATP luminescence, 48 h; also: potency is read from the fitted curve at half-maximal effect; nearly all actives have a fitted effect of over 55% in size
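Readout: luminescence from CellTiter-Glo after 30 min in the dark at RT. Cells: DT40 Tdp1-/- with stable hTDP1, 400/well. Exposure: compounds alone, ≥48 hr, 37 °C.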
* = called active by the depositor; u = inconclusive; x = not tested or not shown; [ ] = another dose, or the depositor's remark. An excerpt weighted towards active compounds, which were near 21% of everything screened. Unless noted, calls follow the shape of the dose curve; as a rule, active = well fitted curve in the direction sought with a large enough effect; inconclusive = small, poorly fitted or top-dose-only effect, or another doubt; inactive = no such curve, though single readings can be large; an effect the other way counts as inactive or inconclusive. % is scaled to controls: 0 for no effect and ±100 for the full control effect.

SMILES | ELG1 DNA repair | RORgamma inh | TDP1 cell CPT | Gal4-VP16 FLuc | IL1B secr inh | TDP1 cell noCPT
COc1ccc(-c2csc3ncnc(NCCO)c23)cc1 | u | 1%[1.91 µM] | u | -14% | -81* | u
C=C(C)C1CC=C(C)C(OC(C)=O)C1 (stereo not drawn) | x | 15% | x | -11% | x | x
COc1ccccc1NC(=S)N(CCCN(C)C)Cc1cc2cc3c(cc2[nH]c1=O)OCO3 | 8% | 9% | -1% | -7% | -23 | -16%
CCCC1CCC(C(=O)Nn2c(C)nc3ccccc3c2=O)CC1 (stereo not drawn) | u | 20% | -20% | -11% | 10 | u
Cc1ccc(Cl)cc1N1CCN(S(=O)(=O)c2c(C)noc2C)CC1 | -9% | 3% | u | 3% | 8 | u
CNC[C@H](CC1CCCCC1)NC[C@H](Cc1ccccc1)NCCC12CC3CC(CC(C3)C1)C2 | u | 20µM* | 7.3µM* | u | -100* | 13µM*
CCOC(=O)Cc1csc(NC(=S)NC(=O)c2ccccc2Br)n1 | u | 5.6µM* | -4% | 4µM* | 19 | -18%
Cc1cc(C(=O)N2CCCC(N3CCN(c4ccccc4C)CC3)C2)nc(C)n1 (stereo not drawn) | -6% | 10% | -4% | -8% | 10 | 5%
CCOc1ccc(NC(=O)CN(C)C(=O)CSCc2ccc(C)cc2)cc1OCC | 7.3µM* | x | u | x | -7 | u
CCOc1ccc(/C=N/Nc2cc(N3CCOCC3)nc(C)n2)c(O)c1 | -12% | 7.1µM* | u | 11µM* | 74 | u
COc1cc(-c2nnc(SCCOc3ccc(Cl)cc3)o2)cc(OC)c1OC | x | x | u | x | x | 8.2µM*
O=C1CS/C(=N/N=C2C3CC4CC(C3)CC2C4)N1 | 14% | 4.5µM* | u | 3.2µM* | 14 | u
COc1cccc(C(=O)NCCC(=O)NCc2cc(=O)n(C)c(=O)n2C)c1 | 9% | 4% | -11% | 3% | -17 | 2%
Cc1ccc2nc(-c3ccccc3)cn2c1 | u | 1.6µM* | u | 2.8µM* | 0 | 18µM*
Cc1ccc2c(COC(=O)C34CC5CC(CC(C5)C3)C4)cc(=O)oc2c1 | u | 1% | u | 0% | 15 | u
CC(C)[C@H](NC(=O)c1ccccc1)C(=O)OCC(=O)c1ccc2c(c1)NC(=O)CO2 | 15% | 1% | 4.6µM* | 1% | 0 | 5.8µM*
CC1CN(C(=O)CCC(=O)NCc2ccc(F)cc2)c2ccccc2S1 (stereo not drawn) | 9% | -30% | -22% | 0% | -14 | -13%
CCOC(=O)c1sc2nc(OCc3cccnc3)cc(C)c2c1N | x | x | u | x | -50* | u
Clc1cccc(Cc2c(-c3ccco3)nc3ccc(Cl)cn23)c1 | x | x | 21µM* | x | -59* | 23µM*
CCC1CCCCN1C(=S)Nc1cccc(S(=O)(=O)N(C)C)c1 (stereo not drawn) | -2% | 7% | -29% | -7% | 20 | u
CCC(=O)Nc1cccc(-c2ccc(N3CCC(C)CC3)nn2)c1 | u | 2.5µM* | u | 4µM* | u | 23µM*
O=C(NCc1ccco1)c1c(F)c(F)c(F)c(C(=O)NCc2ccco2)c1F | -1% | 13% | 15% | -5% | -131* | 5%
CCOC(=O)C1CCCN(C(=O)c2sc3nc(C)nc(N(CC)CC)c3c2C)C1 (stereo not drawn) | u | u | 23µM* | 14% | 0 | u
CC1(C(=O)Nc2ccc3[nH]ncc3c2)CCN1C(=O)CC(c1ccccc1)c1ccccc1 (stereo not drawn) | x | x | u | x | -15 | u
O=C(Nc1ccc(Cl)cc1)OCCn1nnnc1C(c1ccccc1Cl)N1CCOCC1 (stereo not drawn) | 18% | 45% | 26µM* | -1% | -29 | 18µM*
SMILES | ELG1 DNA repair | RORgamma inh | TDP1 cell CPT | Gal4-VP16 FLuc | IL1B secr inh | TDP1 cell noCPT
CCOC(=O)c1cc(C)n(CC2CCC(C(=O)Nc3cc(OC)cc(OC)c3)CC2)c1C (stereo not drawn) | x | x | u | x | x | 23µM*
COc1cccc(NC(=O)CN2C(=O)COc3ccc(S(=O)(=O)N4CCCCCC4)cc32)c1 | 0% | 10% | u | 0% | -24 | u
O=C1NCCCCC1NS(=O)(=O)c1ccc(Cl)cc1 (stereo not drawn) | 6% | -8% | -12% | 1% | 3 | -10%
Cc1ccc(NC(=O)COc2ccc(C(=O)c3ccccc3)cc2)c(O)c1 | u | u | u | u | 20 | u
CCOc1ccc2[nH]c(=O)c(CN(Cc3cccs3)Cc3nnnn3C(C)(C)C)cc2c1 | u | u | 21µM* | u | u | 16µM*
CC(=O)c1cccc(NC(=O)Nc2cccnc2)c1 | 3.7µM* | u | u | -8% | 85 | u
C=C1NN(Cc2ccccc2)C(=O)N1c1ccc(OCc2ccccc2)cc1 | x | x | 11µM* | x | x | 11µM*
COc1ccc(NC(=O)CN(C)S(=O)(=O)c2ccc3nc(C)sc3c2)cc1 | x | x | -19% | x | x | -11%
CN(c1cccc(Cl)c1)S(=O)(=O)c1cccc(C(=O)Nc2ccc3c(c2)CCC3)c1 | -23% | u | 23µM* | 3% | 1 | 12µM*
COc1cccc(CN2CCN(C(=S)NCc3ccc(Cl)cc3)CC2)c1 | u | 30% | u | -19% | -27 | 21µM*
Cc1ccccc1/C(=N\S(=O)(=O)c1ccc(Br)cc1)Nc1ccccc1 | x | x | u | x | -6 | 15µM*
COC(=O)c1ccccc1Nc1ccnc(Cl)n1 | x | x | -7% | x | 6 | -13%
